Experimental data: PubChem BioAssay (NCATS)
Values joined by “and” are separate entries in the source; they are usually repeats but may differ in a detail not shown here. Equal values may be shown once. Inconclusive results are not listed. Active and inactive are the calls of the source. Unless noted, the call rests on the fitted dose curve; in most records, active means well fitted curve in the direction sought with a large enough effect; inconclusive means small, poorly fitted or top-dose-only effect, or another doubt; inactive means no such curve, though single readings can be large; an effect the other way counts as inactive or inconclusive.

Assays:
[1] = MultiTox-Fluor Cytotoxicity Assay - LYMP1-001 - Dead Cells (AID 946)
Summary of the method: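 Cytotoxicity as increased dead-cell protease fluorescence (bis-AAF-R110, 485/520 nm), read 60 min after MultiTox-Fluor reagent. Human lymphoblastoid line exposed 16 h; Hill-fitted AC50, with DMSO as 0% and 15 uM tetraoctylammonium bromide as 100%.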

[2] = Cell Viability - LYMP1-002 - Assay at 16 hr (AID 948);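 further: 0% = DMSO alone and full effect = 92 µM tetraoctylammonium bromide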
Summary of the method: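 LYMP1-002 human lymphoblastoid cells, 2500/well; 5 hr 37 C; cpd 16 hr 37 C; CellTiter-Glo 30 min RT; luminescence (ATP). Concentration-response, Hill-fit AC50. Pos ctrl tetraoctylammonium bromide.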

[3] = MultiTox-Fluor Cytotoxicity Assay - LYMP1-003 - Dead Cells (AID 961); further: nearly all actives have a fitted effect of over 70% in size
Summary of the method: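 Dead-cell protease release, detected as bis-AAF-R110 fluorescence at 485/520 nm, was measured in LYMP1-003 cells after 16 h compound treatment at 37 C. AC50 values came from Hill-modeled qHTS curves normalized to DMSO (0%) and 15 uM tetraoctylammonium bromide (100%).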

[4] = Cell Viability - LYMP1-003 - Assay at 24 hr (AID 963);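 further: plate controls were DMSO only for no effect and tetraoctylammonium bromide positive control for full effect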
Summary of the method: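 Cytotoxicity is scored as a concentration-dependent fall in ATP-linked luciferase signal in human lymphoblastoid LYMP1-003 cells treated 24 hr at 37 C in complete culture medium.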

[5] = Cell Viability - LYMP1-003 - Assay at 40 hr (AID 964); further: series mostly up to about 92 µM; on the % scale 0 is the no-effect control and ±100 the full control effect; nearly all actives have a fitted effect of over 60% in size
Summary of the method: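 Luminescent ATP signal (CellTiter-Glo) served as the viability read-out after 40 hr compound treatment of human lymphoblastoid LYMP1-003 cells at 37 C. Decreases in ATP were fitted with the Hill equation to give AC50.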

[6] = Cell Viability - LYMP2-003 (AID 965);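 further: cells exposed to compounds for 24 h before reading; 0% = DMSO only and full effect = 92 µM tetraoctylammonium bromide; nearly all actives have a fitted effect of over 50% in size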
Summary of the method: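 CellTiter-Glo luminescence (cellular ATP) after 24 h compound exposure at 37 C in complete medium; 2500 cells/well, 5 h settling beforehand. Concentration-response fitted to standard Hill equation for AC50. Tetraoctylammonium bromide served as positive control.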

[7] = Cell Viability - LYMP2-004 (AID 966);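 further: plate controls were DMSO only for no effect and tetraoctylammonium bromide control for full effect; nearly all actives have a fitted effect of over 65% in size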
Summary of the method: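 qHTS cytotoxicity: human lymphoblastoid line, 24 hr compound treatment, 37 C, complete medium. Viability read as cellular ATP via luciferase luminescence; tetraoctylammonium bromide served as positive control.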

[8] = Cell Viability - LYMP2-011 (AID 969);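 further: 0% = DMSO only and full inhibition = 92 µM tetraoctylammonium bromide; nearly all actives have a fitted effect of over 60% in size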
Summary of the method: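 In this qHTS cytotoxicity format, compounds are tested across concentrations on human lymphoblastoid cells in complete medium for 24 hours at 37 C. Viability is taken as cellular ATP measured by luciferase luminescence.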

[9] = Cell Viability - LYMP2-015 (AID 971);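 further: 0% = DMSO only and full effect = 92 µM tetraoctylammonium bromide; nearly all actives have a fitted effect of over 55% in size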
Summary of the method: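 Cells are seeded at 2500 per well and incubated 5 hr at 37 C. Compounds are added across a concentration series for 24 hr at 37 C. CellTiter-Glo is added, and luminescence is read after 30 min at room temperature.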

[10] = Cell Viability - LYMP2-023 (AID 975);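 further: series mostly up to about 92 µM; plate controls were DMSO only for no effect and 92 µM tetraoctylammonium bromide control for full effect; nearly all actives have a fitted effect of over 55% in size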
Summary of the method: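 Steps: seed 2500 human lymphoblastoid cells per well, incubate 5 hr at 37 C, add compound for 24 hr at 37 C, add CellTiter-Glo, hold 30 min at room temperature, read luminescence. AC50 derived by Hill modelling.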

[11] = Cell Viability - LYMP2-025 (AID 976);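 further: series mostly up to about 92 µM; plate controls were DMSO only for no effect and tetraoctylammonium bromide control for full effect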
Summary of the method: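 Acute cytotoxicity is scored as a concentration-dependent fall in intracellular ATP, measured by luciferase luminescence, in human lymphoblastoid LYMP2-025 cells exposed to compound for 24 hours at 37 C. AC50 values come from standard Hill fits.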

[12] = Cell Viability - LYMP2-002 (AID 977);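 further: series mostly up to about 92 µM; plate controls were DMSO only for no effect and 92 µM tetraoctylammonium bromide for full effect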
Summary of the method: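 In this qHTS viability screen, 2500 human lymphoblastoid cells per well receive compound for 24 hr at 37 C, and luciferase-based ATP luminescence gives the viability signal. Tetraoctylammonium bromide serves as positive control.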

[13] = Cell Viability - LYMP2-006 (AID 978); further: series mostly up to about 92 µM; on the % scale 0 is the no-effect control and ±100 the full control effect; nearly all actives have a fitted effect of over 60% in size
Summary of the method: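 qHTS, 1536-well; 2500 cells/well, 5 hr 37 C; cpd 24 hr 37 C; CellTiter-Glo 30 min RT; luminescence. Tetraoctylammonium bromide pos. ctrl. AC50 via Hill eqn.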

[14] = Cell Viability - LYMP2-008 (AID 980); further: on the % scale 0 is the no-effect control and ±100 the full control effect; nearly all actives have a fitted effect of over 60% in size
Summary of the method: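 Cells seeded at 2500/well and rested 5 hr at 37 C; compounds added over a concentration range and incubated 24 hr at 37 C; CellTiter-Glo added, 30 min at room temperature; luminescence read and AC50 fitted with Hill model.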

[15] = Cell Viability - LYMP2-012 (AID 982);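 further: cellular ATP by luciferase luminescence where a drop means cytotoxicity; cells exposed to compound for one day before reading; 0% = DMSO only and full loss = 92 µM tetraoctylammonium bromide; nearly all actives have a fitted effect of over 55% in size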
[16] = Cell Viability - LYMP2-014 (AID 983);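 further: series mostly up to about 92 µM; plate controls were DMSO only for no effect and 92 µM tetraoctylammonium bromide for full effect; nearly all actives have a fitted effect of over 50% in size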
Summary of the method: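 Cells are plated at 2500/well and left 5 hr at 37 C. Compounds are added across a concentration range and incubated 24 hr at 37 C in complete medium. CellTiter-Glo is added, and luminescence is read after 30 min at room temperature.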

[17] = Cell Viability - LYMP2-020 (AID 986);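 further: series mostly up to about 92 µM; plate controls were DMSO only for no effect and tetraoctylammonium bromide at 92 µM for full effect; nearly all actives have a fitted effect of over 55% in size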
Summary of the method: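 Seed 2500 cells per well and incubate 5 hr at 37 C. Add compounds at a concentration series and incubate 24 hr at 37 C. Add CellTiter-Glo, wait 30 min at RT, read luminescence, and fit a Hill curve for AC50.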

[18] = Cell Viability - LYMP1-002 - Assay at 40 hr (AID 994)
Summary of the method: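 Cells are plated at 2500 per well and rested 5 hr at 37 C. Compounds are added and incubated 40 hr at 37 C. CellTiter-Glo reagent is added for 30 min at room temperature before luminescence is read.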

[19] = molecular target: Peroxisome proliferator-activated receptor delta (Homo sapiens) (UniProt Q03181); assay: qHTS assay for small molecule agonists of peroxisome proliferator-activated receptor delta signaling (AID 588534; calls by dose curve;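 further: 0% = DMSO basal wells and 100% = positive control agonist at 10 µM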)
Peroxisome proliferator-activated receptor delta (Homo sapiens), sequence (Q03181 whole entry, looked up): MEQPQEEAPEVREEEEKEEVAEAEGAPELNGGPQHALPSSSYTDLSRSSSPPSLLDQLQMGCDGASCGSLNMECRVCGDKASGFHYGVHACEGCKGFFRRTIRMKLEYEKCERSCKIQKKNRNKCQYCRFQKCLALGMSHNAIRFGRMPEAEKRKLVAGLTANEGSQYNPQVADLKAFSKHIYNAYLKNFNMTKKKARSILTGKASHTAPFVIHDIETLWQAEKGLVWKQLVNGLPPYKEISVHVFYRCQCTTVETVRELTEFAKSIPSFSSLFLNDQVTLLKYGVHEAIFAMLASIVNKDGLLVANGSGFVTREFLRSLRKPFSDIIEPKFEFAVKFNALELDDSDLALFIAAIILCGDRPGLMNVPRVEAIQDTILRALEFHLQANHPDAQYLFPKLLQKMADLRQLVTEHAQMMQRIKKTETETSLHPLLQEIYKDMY
Summary of the method: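 Agonist-mode qHTS; reporter cells, 5 hrs 37 C pre-incubation; compound titration, 18 hrs 37 C; CCF4 dye, 2 hrs RT; fluorescence read. EC50/efficacy via Hill fit.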

[20] = molecular target: Retinoic acid receptor RXR-alpha (Homo sapiens) (UniProt P19793); assay: qHTS assay for small molecule antagonists of retinoid X receptor alpha signaling (AID 588546; active means well fitted inhibition curve with a large enough effect in the signal ratio, with a control signal flat, not every such curve was filed as active; the % refers to the signal ratio;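 further: cells stimulated with 9-cis-retinoic acid as agonist; on the % scale 0 is the no-effect control and ±100 the full control effect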); settings: HEK293T RXRa-UAS-bla, beta-lactamase ratio, antagonist mode
Retinoic acid receptor RXR-alpha (Homo sapiens), sequence (P19793 whole entry, looked up): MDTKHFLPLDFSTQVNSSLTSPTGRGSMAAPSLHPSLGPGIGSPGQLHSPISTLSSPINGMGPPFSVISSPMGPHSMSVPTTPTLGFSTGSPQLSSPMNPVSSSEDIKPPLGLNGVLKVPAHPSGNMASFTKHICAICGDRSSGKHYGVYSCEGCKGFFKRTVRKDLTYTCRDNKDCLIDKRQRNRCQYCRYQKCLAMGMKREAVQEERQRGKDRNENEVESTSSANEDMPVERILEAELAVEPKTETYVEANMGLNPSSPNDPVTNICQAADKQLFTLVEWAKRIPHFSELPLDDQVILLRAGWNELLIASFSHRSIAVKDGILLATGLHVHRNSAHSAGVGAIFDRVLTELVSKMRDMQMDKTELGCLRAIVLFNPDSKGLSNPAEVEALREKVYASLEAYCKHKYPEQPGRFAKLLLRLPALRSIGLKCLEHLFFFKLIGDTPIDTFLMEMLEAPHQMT
Summary of the method: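 Beta-lactamase reporter inhibition, read as CCF4 fluorescence ratio (ex 405, em 460/530 nm) after 2 h at RT. HEK293T UAS-bla cells, 2500/well, were stimulated with 9-cis-RA at 500 or 100 nM final alongside test compound for 18 h at 37 C.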

ClC(Cl)(Cl)c1ccccc1
inactive: Potency [1] | Potency [2] | Potency [3] | Potency [4] | Potency [5] | Potency [6] | Potency [7] | Potency [8] | Potency [9] | Potency [10] | Potency [11] | Potency [12] | Potency [13] | Potency [14] | Potency [15] | Potency [16] | Potency [17] | Potency [18] | outcome [19] | max response [20] 9.82% and 8.91%

S=C=Nc1cccc2ccccc12
inactive: Potency [1] | Potency [2] | Potency [3] | Potency [4] | Potency [5] | Potency [6] | Potency [7] | Potency [8] | Potency [9] | Potency [10] | Potency [11] | Potency [12] | Potency [13] | Potency [14] | Potency [15] | Potency [16] | Potency [17] | Potency [18] | outcome [19] | max response [20] 3.59%

Oc1ccc(Cl)cc1Cl
inactive: Potency [1] | Potency [2] | Potency [3] | Potency [4] | Potency [5] | Potency [6] | Potency [7] | Potency [8] | Potency [9] | Potency [10] | Potency [11] | Potency [12] | Potency [13] | Potency [14] | Potency [15] | Potency [16] | Potency [17] | Potency [18] | outcome [19] | max response [20] -2.36% and -1.51%

CCCC(=O)Cl
inactive: Potency [1] | Potency [2] | Potency [3] | Potency [4] | Potency [5] | Potency [6] | Potency [7] | Potency [8] | Potency [9] | Potency [10] | Potency [11] | Potency [12] | Potency [13] | Potency [14] | Potency [15] | Potency [16] | Potency [17] | Potency [18] | outcome [19] | max response [20] 15.7%

[O-][Br+2]([O-])O
inactive: Potency [1] | Potency [2] | Potency [3] | Potency [4] | Potency [5] | Potency [6] | Potency [7] | Potency [8] | Potency [9] | Potency [10] | Potency [11] | Potency [12] | Potency [13] | Potency [14] | Potency [15] | Potency [16] | Potency [17] | Potency [18] | outcome [19] | max response [20] 9.17% and 7.78%

CC(O)CCl (centres undefined)
inactive: Potency [1] | Potency [2] | Potency [3] | Potency [4] | Potency [5] | Potency [6] | Potency [7] | Potency [8] | Potency [9] | Potency [10] | Potency [11] | Potency [12] | Potency [13] | Potency [14] | Potency [15] | Potency [16] | Potency [17] | Potency [18] | outcome [19] | max response [20] -5.06% and 5.36%

Clc1nc(Cl)nc(Nc2ccccc2Cl)n1
inactive: Potency [1] | Potency [2] | Potency [3] | Potency [4] | Potency [5] | Potency [6] | Potency [7] | Potency [8] | Potency [9] | Potency [10] | Potency [11] | Potency [12] | Potency [13] | Potency [14] | Potency [15] | Potency [16] | Potency [17] | Potency [18] | outcome [19] | max response [20] 8.47%

c1ccc(-c2ccccc2)cc1
inactive: Potency [1] | Potency [2] | Potency [3] | Potency [4] | Potency [5] | Potency [6] | Potency [7] | Potency [8] | Potency [9] | Potency [10] | Potency [11] | Potency [12] | Potency [13] | Potency [14] | Potency [15] | Potency [16] | Potency [17] | Potency [18] | outcome [19] | max response [20] -4.53% and 7.05%

C=CC(=O)OCC
inactive: Potency [1] | Potency [2] | Potency [3] | Potency [4] | Potency [5] | Potency [6] | Potency [7] | Potency [8] | Potency [9] | Potency [10] | Potency [11] | Potency [12] | Potency [13] | Potency [14] | Potency [15] | Potency [16] | Potency [17] | Potency [18] | outcome [19] | max response [20] 4.16%

Cc1ccccc1N
inactive: Potency [1] | Potency [2] | Potency [3] | Potency [4] | Potency [5] | Potency [6] | Potency [7] | Potency [8] | Potency [9] | Potency [10] | Potency [11] | Potency [12] | Potency [13] | Potency [14] | Potency [15] | Potency [16] | Potency [17] | Potency [18] | outcome [19] | max response [20] 13.9%

N#CCCCl
inactive: Potency [1] | Potency [2] | Potency [3] | Potency [4] | Potency [5] | Potency [6] | Potency [7] | Potency [8] | Potency [9] | Potency [10] | Potency [11] | Potency [12] | Potency [13] | Potency [14] | Potency [15] | Potency [16] | Potency [17] | Potency [18] | max response [20] 15.2% and 9.43%
